Consider 48 compounds from ChEMBL document CHEMBL3988442, “University of Dundee, Small-Polar-MMV Screening Library” (2021).

The test system of the experiment is Trypanosoma brucei. Description: Trypanosoma brucei 72 hour study. The class given is functional, organism-based. Further details: scale not given: in the data most compounds retested in dose-response had high values.

Screen size: about 66,000 compounds; about 960 (1.5%) showed an effect of 50% or more. The sample holds strong results, similar compounds and a random draw of the others, so the mix is not that of the screen.

`N#CC1(C(=O)N2C[C@H]3CC[C@@H]2CN(Cc2cscn2)C3)CCOCC1`: the “Percent Effect” value (30 µM, 30.03 µM) was -52.3%. With `Cc1nn(C)c(C)c1C1CCCN1CC(=O)Nc1nccs1` (stereo not drawn), the “Percent Effect” value (30.3 µM, […]) is recorded as -4.403%. Same read-out and setting: the figure for `CNC(=O)[C@@H]1C[C@H]2CN(Cc3csc(C)n3)C[C@H]2N1C(C)C.O=C(O)C(F)(F)F.O=C(O)C(F)(F)F` is 4.031%. Same read-out and setting: the figure for `Cc1nc(C(=O)N2CCN(c3ccc(Cl)c(Cl)c3)CC2)cs1` is 12.74%. For `Cc1nccc([C@H]2C[C@@H]3CCN(S(=O)(=O)C4CC4)C[C@H]3O2)n1`, the “Percent Effect” value (30.3 µM, […]) is listed as -36.22%. Still for that read-out and setting: the figure for `Cc1nccc([C@H]2C[C@@H]3CCN(S(C)(=O)=O)C[C@H]3O2)n1` is -74.86%. Regarding `Cc1nccc([C@@H]2C[C@@H]3CCN(S(C)(=O)=O)C[C@H]3O2)n1`, the “Percent Effect” value (30 µM, 30.03 µM) amounted to 53.53%. The same measure, in the same setting: the figure for `CCNC(=O)Nc1ccc(N2CCC(OC)CC2)c(C(F)(F)F)c1` is -0.4307%. With `COc1ccc(CN2CCc3[nH]nc(C(=O)N(C)C)c3C2)cc1.O=C(O)C(F)(F)F`, the “Percent Effect” value (30.3 µM, […]) was found to be 4.36%. The same measure, in the same setting: the same measure for `COc1ccc(F)c(CN(CCCn2ccnc2)Cc2ccc(C)s2)c1.O=C(O)CC(O)(CC(=O)O)C(=O)O`: -24.6%. Same read-out and setting: the same measure for `CN(CC(=O)NC(Cc1ccsc1)c1cccnc1)Cc1cccnc1.Cl` (stereo not drawn): -0.9311%. Turning to `CC(C)c1noc(CN(C)C(c2ccc(F)cc2)c2cccnc2)n1` (stereo not drawn), the “Percent Effect” value (30 µM, 30.03 µM) was 70.75%. Same read-out and setting: the same measure for `CN(Cc1nnc(C2CC2)o1)C(c1ccc(F)cc1)c1cccnc1` (stereo not drawn): -93.52%. Still for that read-out and setting: the figure for `CC(C)c1nnc(CN(C)C(c2ccc(F)cc2)c2cccnc2)o1` (stereo not drawn) is -53.44%. `Cc1noc(NCc2ccc(F)cc2)n1`: the “Percent Effect” value (30.3 µM, […]) is listed as 55.37%. For `Cc1noc(NCc2cn(C)nc2-c2ccncc2)n1`, the “Percent Effect” value (30 µM, 30.03 µM) was -13.42%.

Take `COCc1cc(NCc2cc(F)ccc2F)n2nccc2n1`: the “Percent Effect” value (30 µM, 30.03 µM) is -36.1%.

For the compound `Cc1noc(CS(=O)(=O)c2cc(F)ccc2F)n1`, the “Percent Effect” value (30.3 µM, […]) is -4.369%. Regarding `CC(C)(C)c1nnc(NCc2ccc(F)cc2)o1`, the “Percent Effect” value (30 µM, 30.03 µM) is on record as -100%. The same measure, in the same setting: the same measure for `Cc1noc(NCc2cn(C)nc2-c2cccnc2)n1`: -14.18%. With `Cc1noc(NCc2cc(F)ccc2F)n1`, under “30.3 µM, […]”, the “Percent Effect” value is listed as 50.55%. With `Cc1noc(NCc2ccc(F)cc2F)n1`, under “30.3 µM, […]”, the “Percent Effect” value came to 72.2%. As for `Cc1nnc(NCc2ccc(F)cc2)o1`, where the note is “30 µM, 30.03 µM”, the “Percent Effect” value is -52.4%. Regarding `Cc1occc1C(=O)N1CCc2c(CNS(C)(=O)=O)cncc2C1.Cl`, for the setting “30.3 µM, […]”, the “Percent Effect” value is -7.203%. Take `CN(C)C[C@]12COC[C@H]1CN(C(=O)Cc1ccc3c(c1)OCO3)C2.O=C(O)C(F)(F)F`: the “Percent Effect” value (30 µM, 30.03 µM) came to 24.04%.

Turning to `Cn1ncc2c(NC3CCSC3)nc(-c3ccncc3)nc21` (stereo not drawn), the “Percent Effect” value (30.3 µM, […]) turned out to be 38.84%. On the same count and under the same terms, the same measure for `CC(=O)N1CCN(Cc2cccs2)CC2(CC(=O)N(C)C2)C1.O=C(O)C(F)(F)F` (stereo not drawn): -45.81%. Turning to `CN1CC(=O)N(c2ccsc2)CC12CCN(C(=O)c1cccn1C)C2.O=C(O)C(F)(F)F` (stereo not drawn), the “Percent Effect” value (30 µM, 30.03 µM) was -33.31%.

As to `Cc1noc([C@@H]2CCO[C@@H]3CCN(Cc4ccc(C)s4)C[C@@H]32)n1.O=C(O)C(F)(F)F`, under “30 µM, 30.03 µM”, the “Percent Effect” value came to 1.711%.

For the compound `O=C(O)C(F)(F)F.O=C(O)c1c(-c2cncnc2)ncc2c1CCN(CC1CCOC1)C2` (stereo not drawn), the “Percent Effect” value (30.3 µM, […]) was -18.52%. Take `CCn1ncc2c1C(COCC1CC1)CN(c1ccncn1)C2.O=C(O)C(F)(F)F.O=C(O)C(F)(F)F` (stereo not drawn): the “Percent Effect” value (30 µM, 30.03 µM) is given as -5.077%.

For the compound `O=C1CCCN1C(CNS(=O)(=O)C1CC1)Cc1cccc(F)c1` (stereo not drawn), the “Percent Effect” value (30 µM, 30.03 µM) amounted to 7.214%. As for `COCCN1CCCC(c2nc(C)n3c(C)c(C)sc23)C1` (stereo not drawn), the “Percent Effect” value (30.3 µM, […]) is -27.06%.

With `Cc1sc2c(C3CCCN(C(C)C)C3)nc(C)n2c1C` (stereo not drawn), where the note is “30.3 µM, […]”, the “Percent Effect” value is reported as -21.43%. In the case of `Cc1sc2c(C3CCCN(S(C)(=O)=O)C3)nc(C)n2c1C` (stereo not drawn), the “Percent Effect” value (30.3 µM, […]) is on record as 73.25%.

`O=C(O)C(F)(F)F.c1cncc(CN2Cc3nccn3CC(Cn3cncn3)C2)c1` (stereo not drawn): where the note is “30 µM, 30.03 µM”, the “Percent Effect” value is given as -73.02%. As for `Cc1cccc(C2(CNC(C)c3nnc(C)o3)CCCC2)c1` (stereo not drawn), the “Percent Effect” value (30.3 µM, […]) is 99.4%. On the same count and under the same terms, the same measure for `Cc1nnc(C(C)NCC2(c3ccc(Cl)cc3)CCCC2)o1` (stereo not drawn): -10.5%; for `COc1cccc(C2(CNC(C)c3nnc(C)o3)CCCC2)c1` (stereo not drawn): -15.21%. On the same count and under the same terms, the figure for `COc1ccc(C2(CNC(C)c3nnc(C)o3)CCCCC2)cc1` (stereo not drawn) is 100.1%; for `Cc1nnc(C(C)NCC2(c3ccc(Cl)cc3)CCOCC2)o1` (stereo not drawn) it is -12.99%; for `Cc1nnc(C(C)NCC2(c3ccc(F)cc3)CCCCC2)o1` (stereo not drawn) it is 9.19%. `Cc1nccc(CNC(=O)NC(c2ncc(C)s2)C2CC2)n1` (stereo not drawn): the “Percent Effect” value (30 µM, 30.03 µM) is -69.67%. Consider `CN(C)CCOCc1nnc2n1CCN(Cc1ccco1)CC2.O=C(O)C(F)(F)F.O=C(O)C(F)(F)F`, for which, under “30.3 µM, […]”, the “Percent Effect” value is recorded as -5.145%. Turning to `CCC1=N[C@@]2(CC[C@@H]3CN(Cc4ccc(C)cc4)C[C@@H]32)C(=O)N1C.O=C(O)C(F)(F)F`, under “30.3 µM, […]”, the “Percent Effect” value is -61.95%. In the case of `O=C(O)C(F)(F)F.O=C1CC2(CCCCN2C(=O)c2ccncc2)CN1CC1CC1` (stereo not drawn), the “Percent Effect” value (30.3 µM, […]) is recorded as -11.8%. As for `O=C(CCn1cncn1)N1CCCC1c1noc(C2CC2)n1` (stereo not drawn), for the setting “10 µM”, the “Percent Effect” value was -39.57%. Turning to `COCCN1CCC2(CC1)CC(NC(=O)C1CC1)c1ccccc1O2.O=C(O)C(F)(F)F` (stereo not drawn), under “30.3 µM, […]”, the “Percent Effect” value is recorded as -14.66%.
